Only some compounds are listed: those with a hit (about 15% of all), similar ones and a draw of the others.
RORgamma inh: inhibitors of mouse ROR gamma transcriptional activity; P51450; Potency, µM (series often up to 53.6 µM), for the others: top-dose activity change, negative = inhibition, hits mostly inhibitors; AID 2551; Drosophila S2 Gal4-RORgamma UAS-luciferase reporter, 20 h; actives 5.4% (n = 310,000); note: nearly all actives have a fitted effect of over 60% in size
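Drosophila S2 cells stably expressing Gal4-DBD/mouse RORγ fusion under metallothionein promoter plus UAS-luciferase; compound 1 h, then 700 uM CuSO4 induction for 20 h at ambient temperature; inhibition read as reduced luminescence.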
DT40 TDP1 no CPT: qHTS for Inhibitors of human tyrosyl-DNA phosphodiesterase 1 (TDP1): qHTS in cells in absence of CPT | DT40 Tdp1-/- hTDP1 cells, no CPT, ATP luminescence, 48 h | Potency, µM (doses to about 46.2 µM), inactives show at the top dose activity change, negative = growth inhibition, most hits filed as inhibitors | actives 15% (n = 420,000) | AID 686978, 2013; note: nearly all actives have a fitted effect of over 55% in size
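No-CPT arm: Tdp1-/-;hTDP1 DT40 cells (400/well) plus compounds, incubated ≥48 hr at 37 °C. Readout CellTiter-Glo luminescence.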
12-LOX inh: ALOX12 (human) lipoxygenase inhibition. purified 12hLO, xylenol orange hydroperoxide absorbance. actives 1.1% (n = 580,000). Potency, µM (top dose mostly 108 µM), for the others: at the highest dose activity change, negative = inhibition, actives largely listed as inhibitors
Target sequence (P18054 whole entry, looked up): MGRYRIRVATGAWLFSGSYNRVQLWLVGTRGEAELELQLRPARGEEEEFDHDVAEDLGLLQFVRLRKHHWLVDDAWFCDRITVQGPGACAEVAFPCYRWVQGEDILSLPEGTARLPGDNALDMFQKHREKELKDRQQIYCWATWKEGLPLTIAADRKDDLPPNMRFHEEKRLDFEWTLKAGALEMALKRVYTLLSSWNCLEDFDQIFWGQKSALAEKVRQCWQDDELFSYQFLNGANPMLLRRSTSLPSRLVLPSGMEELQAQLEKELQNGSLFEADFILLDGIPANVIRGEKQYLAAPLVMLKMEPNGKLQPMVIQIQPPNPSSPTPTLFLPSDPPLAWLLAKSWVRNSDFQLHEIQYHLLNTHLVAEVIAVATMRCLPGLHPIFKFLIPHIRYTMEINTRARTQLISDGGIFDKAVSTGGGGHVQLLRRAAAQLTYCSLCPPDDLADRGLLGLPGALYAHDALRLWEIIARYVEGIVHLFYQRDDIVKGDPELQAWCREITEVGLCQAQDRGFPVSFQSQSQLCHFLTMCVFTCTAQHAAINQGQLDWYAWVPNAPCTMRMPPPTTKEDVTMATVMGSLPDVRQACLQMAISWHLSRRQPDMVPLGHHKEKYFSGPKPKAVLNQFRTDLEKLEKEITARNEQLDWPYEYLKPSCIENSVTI
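Purified human 12hLO at 150 nM in 25 mM Hepes, 0.01% Triton X-100, pH 7.0, preincubated 15 min at room temperature with compound. Reaction started with 40 uM arachidonic acid, 30 min at room temperature. Hydroperoxide measured by Fe-xylenol orange, 573/405 nm absorbance ratio.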
VP16 counter: Gal4-VP16 reporter inhibition counter-screen. Potency, µM (titrated, usually from 53.6 µM), without a hit: at the highest dose activity, negative = inhibition, hits mostly inhibitors. actives 3.5% (n = 310,000). Drosophila S2 Gal4-VP16 UAS-luciferase, luminescence, 20 h;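 note: Gal4-VP16 expression switched on by copper sulfate through the metallothionein promoter; nearly all actives have a fitted effect of over 50% in size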
TDP1 cell CPT: growth inhibition of DT40 Tdp1-/-;hTDP1 cells with camptothecin (screen for TDP1 inhibitors); chicken DT40 Tdp1-/-;hTDP1 cells + 20 nM CPT, ATP luminescence, 48 h; Potency, µM (highest dose often 46.2 µM), for the others: top-dose activity change, negative = growth inhibition, hits mostly inhibitors; AID 686979; actives 12% (n = 420,000); note: nearly all actives have a fitted effect of over 55% in size
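Chicken DT40 Tdp1-/- cells complemented with human TDP1, 400 cells/well, exposed to compounds plus 20 nM camptothecin for at least 48 h at 37 C; viability read as ATP content by CellTiter-Glo luminescence.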
ELG1 DNA repair: inhibitors of ELG1-dependent DNA repair in HEK293T cells. AID 504467. HEK293T ELG1-luciferase reporter, luminescence, 16 h; DNA damage induced by 5-fluorouridine. Potency, µM (titrated, usually from 46.1 µM), for inactives: at the highest dose activity change, negative = inhibition, most hits filed as inhibitors. actives 2.3% (n = 330,000); note: nearly all actives have a fitted effect of over 55% in size
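HEK293T cells expressing luciferase-tagged ELG1 (2,000/well) received 5-Fluorouridine plus compound or DMSO for 16 hr at 37 °C. Luciferase was read by ONE-Glo luminescence after 30 min at room temperature.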
The depositor's hits bear a star; ? = inconclusive; . = no result shown; [ ] = remark or other dose. Calls come from the whole dose curve; as a rule, active = well fitted curve in the direction sought with a large enough effect; inconclusive = small, poorly fitted or top-dose-only effect, or another doubt; inactive = no such curve, though single readings can be large; an effect the other way counts as inactive or inconclusive. % is set by controls: 0 for no effect and ±100 for the full control effect; potency is the fitted concentration of half-maximal effect.

SMILES	RORgamma inh	DT40 TDP1 no CPT	12-LOX inh	VP16 counter	TDP1 cell CPT	ELG1 DNA repair
CCN(CC)S(=O)(=O)c1ccc(N2CCN(S(=O)(=O)c3ccc4c(c3)OCCO4)CC2)nc1	25%	?	287%	-16%	21µM*	9.2µM*
COc1ccc2c(C)c(CC(=O)N3CCC(O)(c4ccc(Cl)cc4)CC3)c(=O)oc2c1	.	.	-7%	.	.	.
CC(C)n1nc(C(=O)NCCCC(=O)O)c2ccccc2c1=O	.	.	10%	.	.	.
CCN(CC)Cc1ccc(Nc2ccnc3cc(Cl)ccc23)cc1O	13%	6.5µM*	.	-7%	7.3µM*	.
COc1ccc(-c2c3c(=O)n(C)c(=O)n(C)c3cn2-c2ccccc2O)cc1	8%	-27%	0%	6%	?	-11%
COC(=O)c1[nH]c2ccc(C)cc2c1NC(=O)CCN1CCCCC1	.	.	0%	.	.	.
COc1ccc(NC(=O)c2ccc3c(=O)n(CC4CCCO4)c(=S)[nH]c3c2)c(OC)c1 (configuration not stated)	?	13µM*	-13%	-2%	?	-23%
O=C(COc1ccccc1[N+](=O)[O-])Nc1ccc(N2CCN(C(=O)c3cccs3)CC2)cc1	35%	6.5µM*	351%	-16%	4.6µM*	18µM*
O=C1c2ccccc2C(=O)N1c1ccccc1	.	7%	0%	.	1%	.
Cc1cc(NC(=O)N(Cc2ccncc2)C2CC2)no1	.	.	27%	.	.	.
CCN(c1ccccc1)S(=O)(=O)c1cccc(C(=O)NCC(c2ccco2)N2CCCC2)c1 (configuration not stated)	14%	?	1%	-5%	?	-8%
CCOC(=O)C1=CN(c2ccc(OCC)cc2)C=C(C(=O)OCC)C1c1ccc(SC)cc1	.	.	-5%	.	.	.
O=C(NCCc1nc2ccccc2[nH]1)/C(=C/c1ccco1)NC(=O)c1ccccc1Br	?	?	-5%	-10%	?	?
c1ccc(-c2ccc(-c3nc(-c4ccccn4)no3)cc2)cc1	2.5µM*	10µM*	2%	1.4µM*	12µM*	?
COCCOC1CCOC2(CCN(C(=O)c3ccc(OC)c(OC)c3)CC2)C1 (configuration not stated)	.	.	31%	.	.	.
Nc1nccnc1C(=O)NCCc1cccc(Cl)c1	.	.	26%	.	.	.
CCCc1nc2ccc(NC(=O)c3cccs3)cc2c(=O)n1Cc1ccccc1Cl	15%	16µM*	-5%	-15%	?	?
Cc1ccc(F)cc1-c1nc(NC(C)C)nc2cc(-c3ccccc3)sc12	.	18µM*	?	.	?	.
Cn1c(=O)n(C)c2cc(NS(=O)(=O)c3ccc(Cl)cc3)c(NCc3ccccc3)cc21	.	13µM*	-28%	.	10µM*	.
Fc1ccc(CN2CCN(c3ncnc4scc(-c5ccc(F)cc5)c34)CC2)cc1	1%	23µM*	-6%	0%	16µM*	21µM*
CCCCOc1ccc(C(=O)Nc2ccc3c(c2)OCO3)cc1	25%	-8%	4%	-10%	7%	?
CCOc1cc(/C=C(/C#N)c2nc3ccccc3[nH]2)ccc1Oc1ccc([N+](=O)[O-])cn1	-16%	?	?	-4%[0.365 µM]	13µM*	28%
Cc1ccsc1CNC(=O)CSCC#N	.	.	-11%	.	.	.
CN(C)/C=C/C(=O)c1ccc2noc(-c3ccc(F)cc3)c2c1	13%	?	?	1%	?	8.2µM*
Cc1ccc(Oc2nc(CN3CCOCC3)nc3sc4c(c23)CCC(C)C4)cc1C (configuration not stated)	7.9µM*	?	-13%	11µM*	-25%	13µM*
SMILES	RORgamma inh	DT40 TDP1 no CPT	12-LOX inh	VP16 counter	TDP1 cell CPT	ELG1 DNA repair
Cc1ccc(C(=O)Nc2ccc(Cc3ccncc3)cc2)cc1[N+](=O)[O-]	?	21µM*	?	-24%	21µM*	?
O=C(c1ccc(Cl)c(S(=O)(=O)N2CCOCC2)c1)N(c1ccccn1)C1CCCCC1	5%	16µM*	43%	0%	?	?
Cc1ccc(NC(=O)c2ccc(N3C(=O)C4CC=C(Cl)CC4C3=O)cc2)cc1 (configuration not stated)	?	16µM*	-17%	-1%	?	6%
c1ccc2[nH]c(NCc3ccc4c(c3)OCO4)nc2c1	-33%	0%	-4%	-18%	-1%	?
Cc1cc(C(=O)COC(=O)c2ccc(N)c([N+](=O)[O-])c2)c(C)n1-c1ccc2c(c1)OCO2	?	5.8µM*	-16%	?	9.2µM*	15%
O=C(c1ccco1)N1CCC2(CC1)NCCc1c2[nH]c2ccccc12	.	.	18%	.	.	.
CC(=O)Oc1cccc(/C=C2\C=C(c3ccc(C)cc3)OC2=O)c1	-35%	?	?	1%[10 µM]	18µM*	-11%
O=C(NNc1c2ccccc2nc2ccccc12)c1ccccc1Cl	-21%	?	-32%	-13%	-23%	-8%
COc1ccc(N(C)C2=NS(=O)(=O)c3ccccc32)cc1	-4%	2.6µM*	46%	-1%	3.7µM*	?
CCOc1ccc(S(=O)(=O)n2c(C)nc3ccccc32)cc1	4%	21µM*	?	3%	?	-1%
O=C(Nc1ccnn1Cc1ccccc1Cl)c1n[nH]c(=O)c2ccccc12	.	.	19%	.	.	.
C[C@H](CO)N1C[C@H](C)[C@@H](CN(C)Cc2cccc(C(=O)O)c2)Oc2cc(Br)ccc2S1(=O)=O	.	-24%	2%	.	-4%	.
Cc1ccc2c(c1)C(=O)[C@@]1(O)CCN(c3ccccc3)C1=N2	?	?	0%	7%	8.4µM*	.
COc1ccc(C(=O)N2CCN(C(=O)c3nnn4c3COC(c3ccccc3)C4)CC2)c(C)c1 (configuration not stated)	.	.	-6%	.	.	.
COc1ccc(-c2c(C)nn3c(N4CCN(Cc5ccccc5)CC4)cc(C)nc23)cc1OC	18%	23µM*	24%	-3%	23µM*	4.6µM*

High-throughput results: PubChem, National Center for Advancing Translational Sciences (NCATS)
